Experimental data published in PubChem BioAssay AID1159580 (chemical genetic matrix, 2015).
Out of some 5,500 compounds screened, about 2,000 (36%) were called active. Not shown: some 18% with an inconclusive outcome. Cut-off read from the data, not from the text of the source: active = normalized growth mostly below about 0.91 (no sharp cut-off); inconclusive = no clear call, values can overlap the other calls; inactive = mostly above about 0.92. The list shows a part of the results.

Assay: chemical genetic growth profiling, strain panel (AID 1159580);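 note: tested at 20 µM; growth read once vehicle control cultures reached saturation at 30 °C; 1 = growth at the plate median or of vehicle wells; lower values mean less growth of the strain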
Conditions: S. cerevisiae deletion strains, growth OD
[1] = locus YAL013W, strain DEP1, stronger effect = lower value
[2] = locus YAL040C, strain CLN3, stronger effect = lower value
[3] = locus YCL061C, strain MRC1 (second series), stronger effect = lower value
[4] = locus YDR363W, strain ESC2, stronger effect = lower value
[5] = locus YER002W, strain NOP16, stronger effect = lower value
[6] = locus YMR263W, strain SAP30, stronger effect = lower value
[7] = locus YNL153C, strain GIM3, stronger effect = lower value
[8] = locus YNL175C, strain NOP13, stronger effect = lower value
[9] = locus YNL197C, strain WHI3, stronger effect = lower value
[10] = locus YNL224C, strain SQS1, stronger effect = lower value
[11] = locus YOR083W, strain WHI5 (second series), stronger effect = lower value

Measured: normalized growth

O=C(O)/C=C/C(O)c1ccc(Cl)cc1 (centres undefined)
inactive: [1] 0.986 | [2] 1.07 | [3] 0.982 | [4] 1.02 | [5] 1 | [6] 0.983 | locus YMR307W, strain GAS1, stronger effect = lower value 1.03 | [7] 0.997 | [8] 0.997 | [9] 0.986 | [10] 0.98 | [11] 0.998 | locus YPL241C, strain CIN2, stronger effect = lower value 0.985

CC(N)c1cccc(Cl)c1Cl (centres undefined)
inactive: [1] 1.01 | [2] 0.969 | [3] 1 | locus YDR150W, strain NUM1, stronger effect = lower value 0.996 | [4] 1.08 | [5] 1.01 | locus YGR078C, strain PAC10, stronger effect = lower value 0.981 | locus YJR075W, strain HOC1, stronger effect = lower value 1.02 | [6] 1 | locus YNL128W, strain TEP1, stronger effect = lower value 1.01 | [7] 0.972 | [8] 0.981 | [9] 0.953 | [10] 1.01 | [11] 1.01 | locus YPL055C, strain LGE1, stronger effect = lower value 1.07
